# Reference: PubChem BioAssay AID1159580 (chemical genetic matrix, 2015)
# Where “and” joins values, the source holds several entries; their conditions need not be identical. Equal entries are not always repeated. Among all 5,500 compounds or so, about 2,000 (36%) were called active. About 18% were inconclusive and are not listed. Rule as the data show it: active = normalized growth mostly below about 0.91 (no sharp cut-off); inconclusive = no clear call, values can overlap the other calls; inactive = mostly above about 0.92. Some of the results follow.
# Assay: chemical genetic growth profiling, strain panel (AID 1159580);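 also: tested at 20 µM; growth read once vehicle control cultures reached saturation at 30 °C; 1 = growth at the plate median or of vehicle wells; lower values mean less growth of the strain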
# Conditions: S. cerevisiae deletion strains, growth OD
structure (smiles),measurement,setting,value
C=CC(C)(O)CC/C=C(\C)CCC=C(C)C (configuration not stated),normalized growth,"locus YAL013W, strain DEP1, stronger effect = lower value",0.947 (inactive)
same,normalized growth,"locus YAL021C, strain ccr4, stronger effect = lower value",0.913 (inactive)
same,normalized growth,"locus YAL026C, strain drs2, stronger effect = lower value",0.958 (inactive)
same,normalized growth,"locus YAL030W, strain snc1, stronger effect = lower value",0.986 (inactive)
same,normalized growth,"locus YBL061C, strain skt5, stronger effect = lower value",0.951 (inactive)
same,normalized growth,"locus YBR009C, strain hhf1, stronger effect = lower value",0.923 (inactive)
same,normalized growth,"locus YBR021W, strain FUR4, stronger effect = lower value",0.863 (inactive)
same,normalized growth,"locus YBR023C, strain chs3, stronger effect = lower value",0.938 (inactive)
same,normalized growth,"locus YBR171W, strain sec66, stronger effect = lower value",0.965 (inactive)
same,normalized growth,"locus YBR229C, strain ROT2, stronger effect = lower value",0.999 (inactive)
same,normalized growth,"locus YBR231C, strain swc5, stronger effect = lower value",0.98 (inactive)
same,normalized growth,"locus YCL011C, strain gbp2, stronger effect = lower value",0.949 (inactive)
same,normalized growth,"locus YCL016C, strain dcc1, stronger effect = lower value",0.965 (inactive)
same,normalized growth,"locus YCL029C, strain bik1, stronger effect = lower value",0.993 (inactive)
same,normalized growth,"locus YCL061C, strain MRC1, stronger effect = lower value",0.969 (inactive)
same,normalized growth,"locus YCL069W, strain vba3, stronger effect = lower value",0.968 (inactive)
same,normalized growth,"locus YCR088W, strain abp1, stronger effect = lower value",0.975 (inactive)
same,normalized growth,"locus YDL005C, strain med2, stronger effect = lower value",0.956 (inactive)
same,normalized growth,"locus YDL035C, strain GPR1, stronger effect = lower value",0.956 (inactive)
same,normalized growth,"locus YDL040C, strain nat1, stronger effect = lower value",0.982 (inactive)
same,normalized growth,"locus YDL074C, strain BRE1, stronger effect = lower value",0.886 (inactive)
same,normalized growth,"locus YDL101C, strain DUN1, stronger effect = lower value",0.958 (inactive)
same,normalized growth,"locus YDL185W, strain tfp1, stronger effect = lower value",1.02 (inactive)
same,normalized growth,"locus YDL192W, strain arf1, stronger effect = lower value",0.952 (inactive)
same,normalized growth,"locus YDR001C, strain nth1, stronger effect = lower value",0.98 (inactive)
same,normalized growth,"locus YDR069C, strain doa4, stronger effect = lower value",0.946 (inactive)
same,normalized growth,"locus YDR101C, strain arx1, stronger effect = lower value",0.992 (inactive)
same,normalized growth,"locus YDR137W, strain rgp1, stronger effect = lower value",0.916 (inactive)
same,normalized growth,"locus YDR159W, strain sac3, stronger effect = lower value",0.862 (inactive)
same,normalized growth,"locus YDR162C, strain NBP2, stronger effect = lower value",0.92 (inactive)
same,normalized growth,"locus YDR195W, strain ref2",0.662 (active)
same,normalized growth,"locus YDR297W, strain sur2, stronger effect = lower value",0.974 (inactive)
same,normalized growth,"locus YDR318W, strain mcm21, stronger effect = lower value",0.99 (inactive)
same,normalized growth,"locus YDR334W, strain swr1, stronger effect = lower value",0.944 (inactive)
same,normalized growth,"locus YDR335W, strain msn5, stronger effect = lower value",0.979 (inactive)
same,normalized growth,"locus YDR388W, stronger effect = lower value",0.985 (inactive)
same,normalized growth,"locus YDR392W, strain spt3, stronger effect = lower value",0.454 (active)
same,normalized growth,"locus YDR502C, strain sam2, stronger effect = lower value",0.978 (inactive)
same,normalized growth,"locus YEL003W, strain gim4, stronger effect = lower value",0.983 (inactive)
same,normalized growth,"locus YEL037C, strain rad23, stronger effect = lower value",0.964 (inactive)
same,normalized growth,"locus YEL061C, strain CIN8 (second series), stronger effect = lower value",0.978 (inactive)
same,normalized growth,"locus YEL061C, strain CIN8, stronger effect = lower value",0.937 (inactive)
same,normalized growth,"locus YER015W, strain faa2, stronger effect = lower value",0.974 (inactive)
same,normalized growth,"locus YER016W, strain bim1, stronger effect = lower value",0.988 (inactive)
same,normalized growth,"locus YER110C, stronger effect = lower value",1.01 (inactive)
same,normalized growth,"locus YER111C, strain swi4, stronger effect = lower value",0.947 (inactive)
same,normalized growth,"locus YER155C, strain BEM2 (second series), stronger effect = lower value",0.777 (active)
same,normalized growth,"locus YER155C, strain BEM2, stronger effect = lower value",0.807 (active)
same,normalized growth,"locus YER167W, strain BCK2, stronger effect = lower value",0.944 (inactive)
same,normalized growth,"locus YFR010W, strain ubp6, stronger effect = lower value",0.903 (inactive)
same,normalized growth,"locus YGL078C, strain dbp3, stronger effect = lower value",0.988 (inactive)
same,normalized growth,"locus YGL086W, strain mad1, stronger effect = lower value",0.981 (inactive)
same,normalized growth,"locus YGL167C, strain pmr1, stronger effect = lower value",0.984 (inactive)
same,normalized growth,"locus YGL173C, strain kem1, stronger effect = lower value",0.965 (inactive)
same,normalized growth,"locus YGL227W, strain vid30, stronger effect = lower value",0.979 (inactive)
same,normalized growth,"locus YGL240W, strain doc1, stronger effect = lower value",0.964 (inactive)
same,normalized growth,"locus YGL248W, strain PDE1, stronger effect = lower value",0.931 (inactive)
same,normalized growth,"locus YGL253W, strain hxk2, stronger effect = lower value",0.984 (inactive)
same,normalized growth,"locus YGR135W, strain pre9, stronger effect = lower value",0.967 (inactive)
same,normalized growth,"locus YGR252W, strain gcn5, stronger effect = lower value",1.03 (inactive)
same,normalized growth,"locus YHR013C, strain ard1, stronger effect = lower value",0.964 (inactive)
same,normalized growth,"locus YHR027C, strain rpn1, stronger effect = lower value",0.978 (inactive)
same,normalized growth,"locus YHR030C, strain SLT2, stronger effect = lower value",0.955 (inactive) and 0.825 (active)
same,normalized growth,"locus YHR079C, strain IRE1 (second series), stronger effect = lower value",0.999 (inactive)
same,normalized growth,"locus YHR079C, strain IRE1, stronger effect = lower value",0.81 (active)
same,normalized growth,"locus YHR094C, strain hxt1, stronger effect = lower value",1.02 (inactive)
same,normalized growth,"locus YHR129C, strain ARP1, stronger effect = lower value",0.939 (inactive)
same,normalized growth,"locus YHR142W, strain chs7, stronger effect = lower value",0.75 (active)
same,normalized growth,"locus YHR200W, strain rpn10, stronger effect = lower value",0.991 (inactive)
same,normalized growth,"locus YIL066C, strain RNR3, stronger effect = lower value",0.934 (inactive)
same,normalized growth,"locus YIL073C, strain SPO22, stronger effect = lower value",0.88 (inactive)
same,normalized growth,"locus YIL125W, strain kgd1, stronger effect = lower value",1.02 (inactive)
same,normalized growth,"locus YIR030C, strain dcg1, stronger effect = lower value",1.01 (inactive)
same,normalized growth,"locus YJL092W, strain hpr5, stronger effect = lower value",0.965 (inactive)
same,normalized growth,"locus YJL095W, strain BCK1 (second series), stronger effect = lower value",0.99 (inactive)
same,normalized growth,"locus YJL095W, strain BCK1, stronger effect = lower value",0.869 (inactive) and 0.946 (inactive)
same,normalized growth,"locus YJL115W, strain asf1, stronger effect = lower value",0.954 (inactive)
same,normalized growth,"locus YJL129C, strain trk1, stronger effect = lower value",0.923 (inactive)
same,normalized growth,"locus YJL134W, strain LCB3, stronger effect = lower value",0.997 (inactive)
same,normalized growth,"locus YJL154C, strain vps35, stronger effect = lower value",0.959 (inactive)
same,normalized growth,"locus YJL164C, strain tpk1, stronger effect = lower value",0.915 (active)
same,normalized growth,"locus YJL166W, strain qcr8, stronger effect = lower value",0.902 (active)
same,normalized growth,"locus YJL168C, strain set2, stronger effect = lower value",1.01 (inactive)
same,normalized growth,"locus YJL187C, strain SWE1 (second series), stronger effect = lower value",0.946 (inactive)
same,normalized growth,"locus YJL187C, strain SWE1, stronger effect = lower value",0.986 (inactive)
same,normalized growth,"locus YJR043C, strain POL32, stronger effect = lower value",0.978 (inactive)
same,normalized growth,"locus YJR066W, strain TOR1, stronger effect = lower value",0.911 (inactive)
